Experimental findings from the supplement of paper PMC9262897, “Low-cost anti-mycobacterial drug discovery using engineered E. coli” (Nature Communications, 2022) are described below.

Common to all, as to experiment: growth (OD600 after 10 h); higher = more growth (less inhibition)
The subject of experiment [1] is E. coli TESEC Alr+ wild-type control. Conditions: compound 0.1 mM; raw OD600 reference: median of DMSO wells 0.241, cell-free background 0.041. The procedure:
(§1)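 TESEC Mtb Alr E. coli, or the Alr+ wild-type control, in 384-well plates with Prestwick library compounds at 0.1 mM and 1% DMSO, across arabinose induction levels of 1E3 to 1E7 nM. Growth is read as OD600 after 10 h at 37 °C in triplicate biological replicates.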

Experiment [2] deals with E. coli TESEC Mtb Alr. Conditions: compound 0.1 mM. As for the experimental part:
as §1

Another experiment concerns E. coli TESEC Mtb Asd. Conditions: compound 0.1 mM. The procedure: (§2)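 TESEC E. coli strains in which the native enzyme is deleted and replaced by arabinose-inducible Mtb Asd, DapB, CysH or TrpD, each grown in its selective medium. Strains were screened against the Prestwick library at 0.1 mM and 1% DMSO in 384-well format at low and high arabinose induction. Growth is read as OD600 after 10 h in triplicate.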

The subject of the next experiment is E. coli TESEC Mtb DapB. Conditions: compound 0.1 mM. The procedure:
as §2

In experiment [3] the test system is E. coli TESEC Mtb Alr. As to conditions: compound 0.1 mM. The procedure:
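TESEC Mtb Alr E. coli (ΔaraC ΔtolC ΔentC Δalr ΔdadX, arabinose-inducible Mtb Alr) or the Alr+ wild-type control strain, grown in defined M9-fructose medium without D-alanine in 96-well plates with Prestwick library compounds at 0.1 mM and 1% DMSO. Low Alr induction is 0.1 µM arabinose and high induction is 10 mM arabinose.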
This is another data set of the same source.

The mark [4] stands for this setting: arabinose 1000 nM, raw OD600 reference: median of DMSO wells 0.294, cell-free background 0.041.
The mark [5] stands for this setting: arabinose 10000 nM, raw OD600 reference: median of DMSO wells 0.264, cell-free background 0.041.
The mark [6] stands for this setting: arabinose 100000 nM, raw OD600 reference: median of DMSO wells 0.201, cell-free background 0.041.
The mark [7] stands for this setting: arabinose 1000000 nM, raw OD600 reference: median of DMSO wells 0.193, cell-free background 0.041.
Setting [8] is: arabinose 10000000 nM, raw OD600 reference: median of DMSO wells 0.146, cell-free background 0.041.
Where [9] appears, read: arabinose induction (level): High, raw OD600 reference: median of DMSO wells 0.331, cell-free background 0.041.
Setting [10] is: arabinose induction (level): Low, raw OD600 reference: median of DMSO wells 0.417, cell-free background 0.041.
Setting [11] is: arabinose induction (level): High, raw OD600 reference: median of DMSO wells […], cell-free background 0.041.
The mark [12] stands for this setting: arabinose induction (level): Low, raw OD600 reference: median of DMSO wells 0.227, cell-free background 0.041.
Setting [13] is: arabinose 100 nM, raw OD600 reference: median of DMSO wells 0.413, cell-free background 0.052.
Setting [14] is: arabinose 10000000 nM, raw OD600 reference: median of DMSO wells […], cell-free background 0.052.

Where a name gives a salt, the structure may show the parent alone. ± gives the standard deviation of the averaged measurements.

With `COC(=O)Nc1nc2cc(C(=O)c3ccccc3)ccc2[nH]1` [Mebendazole], the growth in experiment [1] stood at 0.202 ± 0.005; with E. coli TESEC Mtb Alr [2] (setting [4]) it was 0.245 ± 0.021; with E. coli TESEC Mtb Alr [2] (setting [5]) it was 0.269 ± 0.0042; in the experiment with E. coli TESEC Mtb Alr [2] (setting [6]) it was 0.189 ± 0.011; in the experiment with E. coli TESEC Mtb Alr [2] (setting [7]) it was 0.168 ± 0.0043; with E. coli TESEC Mtb Alr [2] (setting [8]), 0.159 ± 0.0019. In addition, the growth came to 0.306 ± 0.021 with E. coli TESEC Mtb Asd (setting [9]); 0.398 ± 0.078 in the experiment on E. coli TESEC Mtb Asd (setting [10]); 0.206 ± 0.017 in the experiment with E. coli TESEC Mtb DapB (setting [11]); 0.273 ± 0.053 in the experiment on E. coli TESEC Mtb DapB (setting [12]); 0.413 ± 0.0078 in the experiment on E. coli TESEC Mtb Alr [3] (setting [13]); 0.342 ± 0.017 with E. coli TESEC Mtb Alr [3] (setting [14]).

On to `Nc1c2c(nc3ccccc13)CCCC2` [Tacrine hydrochloride], for which the growth in experiment [1] was determined as 0.22 ± 0.0053; with E. coli TESEC Mtb Alr [2] (setting [4]) it was 0.263 ± 0.012; with E. coli TESEC Mtb Alr [2] (setting [5]) it was 0.248 ± 0.0067; with E. coli TESEC Mtb Alr [2] (setting [6]), 0.214 ± 0.042; in the experiment with E. coli TESEC Mtb Alr [2] (setting [7]), 0.149 ± 0.014; in the experiment on E. coli TESEC Mtb Alr [2] (setting [8]) it was 0.168 ± 0.007. Moreover, the growth in the experiment with E. coli TESEC Mtb Asd (setting [9]) came out at 0.242 ± 0.052; with E. coli TESEC Mtb Asd (setting [10]), 0.316 ± 0.076; in the experiment on E. coli TESEC Mtb DapB (setting [11]), 0.222 ± 0.024; in the experiment with E. coli TESEC Mtb DapB (setting [12]) it was 0.228 ± 0.014; with E. coli TESEC Mtb Alr [3] (setting [13]) it was 0.41 ± 0.01; with E. coli TESEC Mtb Alr [3] (setting [14]), 0.37 ± 0.017.

For `NS(=O)(=O)c1cc(C(=O)O)cc(N2CCCC2)c1Oc1ccccc1` [Piretanide], the growth in experiment [1] turned out to be 0.243 ± 0.0085; in the experiment with E. coli TESEC Mtb Alr [2] (setting [4]) it was 0.28 ± 0.0043; with E. coli TESEC Mtb Alr [2] (setting [5]) it was 0.278 ± 0.0094; in the experiment with E. coli TESEC Mtb Alr [2] (setting [6]), 0.22 ± 0.025; in the experiment on E. coli TESEC Mtb Alr [2] (setting [7]), 0.202 ± 0.0072; in the experiment with E. coli TESEC Mtb Alr [2] (setting [8]), 0.134 ± 0.0051. For the same compound, the growth with E. coli TESEC Mtb Asd (setting [9]) was found to be 0.405 ± 0.0083; with E. coli TESEC Mtb Asd (setting [10]) it was 0.4 ± 0.034; with E. coli TESEC Mtb DapB (setting [11]) it was 0.21 ± 0.029; with E. coli TESEC Mtb DapB (setting [12]), 0.245 ± 0.025; with E. coli TESEC Mtb Alr [3] (setting [13]), 0.4122 ± 0.0034; in the experiment on E. coli TESEC Mtb Alr [3] (setting [14]) it was 0.341 ± 0.0064.

Turning to `COc1cc2nc(N3CCN(C(=O)C4COc5ccccc5O4)CC3)nc(N)c2cc1OC` (stereo unspecified) [Doxazosin mesylate], the growth in experiment [1] amounted to 0.054 ± 0.0033; with E. coli TESEC Mtb Alr [2] (setting [4]) it was 0.047 ± 0.002; in the experiment on E. coli TESEC Mtb Alr [2] (setting [5]) it was 0.0476 ± 0.00044; with E. coli TESEC Mtb Alr [2] (setting [6]), 0.0463 ± 0.0012; in the experiment on E. coli TESEC Mtb Alr [2] (setting [7]), 0.04047 ± 5.8e-05; in the experiment with E. coli TESEC Mtb Alr [2] (setting [8]), 0.0449 ± 0.0026. Besides, the growth with E. coli TESEC Mtb Asd (setting [9]) turned out to be 0.092 ± 0.023; in the experiment on E. coli TESEC Mtb Asd (setting [10]), 0.0521 ± 0.004; in the experiment with E. coli TESEC Mtb DapB (setting [11]), 0.194 ± 0.015; in the experiment with E. coli TESEC Mtb DapB (setting [12]) it was 0.208 ± 0.038; in the experiment on E. coli TESEC Mtb Alr [3] (setting [13]) it was 0.277 ± 0.2; with E. coli TESEC Mtb Alr [3] (setting [14]), 0.0514 ± 0.0015.

For `CN(C(=O)CN(CCO)CC(=O)N(C)C(C)(C)Cc1ccccc1)C(C)(C)Cc1ccccc1` [Oxethazaine], the growth in experiment [1] was found to be 0.0424 ± 0.0038; with E. coli TESEC Mtb Alr [2] (setting [4]), 0.0404 ± 0.001; in the experiment on E. coli TESEC Mtb Alr [2] (setting [5]), 0.03963 ± 0.00015; in the experiment on E. coli TESEC Mtb Alr [2] (setting [6]), 0.0411 ± 0.00087; in the experiment on E. coli TESEC Mtb Alr [2] (setting [7]), 0.03937 ± 0.00015; with E. coli TESEC Mtb Alr [2] (setting [8]) it was 0.0411 ± 0.0013. Also, the growth with E. coli TESEC Mtb Asd (setting [9]) worked out at 0.179 ± 0.014; in the experiment with E. coli TESEC Mtb Asd (setting [10]), 0.25 ± 0.037; in the experiment with E. coli TESEC Mtb DapB (setting [11]), 0.187 ± 0.031; in the experiment with E. coli TESEC Mtb DapB (setting [12]), 0.202 ± 0.05; with E. coli TESEC Mtb Alr [3] (setting [13]) it was 0.165 ± 0.2; in the experiment with E. coli TESEC Mtb Alr [3] (setting [14]), 0.0514 ± 0.00058.

`CCCCCN(CCCCC)C(=O)C(CCC(=O)O)NC(=O)c1ccc(Cl)c(Cl)c1` (stereo unspecified) [Lorglumide sodium salt]: the growth in experiment [1] worked out at 0.152 ± 0.0035; in the experiment on E. coli TESEC Mtb Alr [2] (setting [4]), 0.158 ± 0.01; in the experiment with E. coli TESEC Mtb Alr [2] (setting [5]), 0.114 ± 0.0014; with E. coli TESEC Mtb Alr [2] (setting [6]) it was 0.158 ± 0.0084; in the experiment with E. coli TESEC Mtb Alr [2] (setting [7]), 0.0691 ± 0.00087; with E. coli TESEC Mtb Alr [2] (setting [8]), 0.125 ± 0.0012. Also, the growth was found to be 0.194 ± 0.019 in the experiment on E. coli TESEC Mtb Asd (setting [9]); 0.162 ± 0.0069 in the experiment with E. coli TESEC Mtb Asd (setting [10]); 0.153 ± 0.015 with E. coli TESEC Mtb DapB (setting [11]); 0.243 ± 0.015 in the experiment with E. coli TESEC Mtb DapB (setting [12]); 0.302 ± 0.17 with E. coli TESEC Mtb Alr [3] (setting [13]); 0.161 ± 0.025 in the experiment on E. coli TESEC Mtb Alr [3] (setting [14]).

With `COc1cc2ncnc(Nc3ccc(F)c(Cl)c3)c2cc1OCCCN1CCOCC1` [Gefitinib], the growth in experiment [1] came out at 0.206 ± 0.013; in the experiment with E. coli TESEC Mtb Alr [2] (setting [4]), 0.294 ± 0.019; with E. coli TESEC Mtb Alr [2] (setting [5]) it was 0.24 ± 0.0039; in the experiment on E. coli TESEC Mtb Alr [2] (setting [6]), 0.198 ± 0.017; in the experiment with E. coli TESEC Mtb Alr [2] (setting [7]) it was 0.161 ± 0.0089; with E. coli TESEC Mtb Alr [2] (setting [8]), 0.162 ± 0.0061. Further, the growth worked out at 0.261 ± 0.026 with E. coli TESEC Mtb Asd (setting [9]); 0.454 ± 0.038 in the experiment on E. coli TESEC Mtb Asd (setting [10]); 0.207 ± 0.012 in the experiment with E. coli TESEC Mtb DapB (setting [11]); 0.246 ± 0.0095 in the experiment on E. coli TESEC Mtb DapB (setting [12]); 0.284 ± 0.2 in the experiment on E. coli TESEC Mtb Alr [3] (setting [13]); 0.0533 ± 0.0025 in the experiment with E. coli TESEC Mtb Alr [3] (setting [14]).

In the case of `CCCCC(O)c1ccccc1` (stereo unspecified) [Fenipentol], the growth worked out at 0.242 ± 0.0077 in experiment [1]; 0.295 ± 0.005 in the experiment with E. coli TESEC Mtb Alr [2] (setting [4]); 0.253 ± 0.0059 with E. coli TESEC Mtb Alr [2] (setting [5]); 0.233 ± 0.035 in the experiment on E. coli TESEC Mtb Alr [2] (setting [6]); 0.178 ± 0.0054 in the experiment with E. coli TESEC Mtb Alr [2] (setting [7]); 0.149 ± 0.0015 in the experiment with E. coli TESEC Mtb Alr [2] (setting [8]). In addition, the growth in the experiment on E. coli TESEC Mtb Asd (setting [9]) was 0.346 ± 0.079; in the experiment with E. coli TESEC Mtb Asd (setting [10]), 0.357 ± 0.036; in the experiment on E. coli TESEC Mtb DapB (setting [11]) it was 0.227 ± 0.013; in the experiment with E. coli TESEC Mtb DapB (setting [12]) it was 0.227 ± 0.025; with E. coli TESEC Mtb Alr [3] (setting [13]), 0.403 ± 0.0094; in the experiment with E. coli TESEC Mtb Alr [3] (setting [14]), 0.337 ± 0.017.
